Compounds without any hit were thinned out: in the full panel of roughly 83,000, 20% have a hit.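 Note: values are percent growth. 100 is the growth of untreated cells, values between 100 and 0 indicate rising inhibition; between -100 and 0 indicates cell death.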 Unmarked numbers belong to inactive results. Active and inactive are the calls of the source. How the source made its calls: active means growth percent below 10; inactive means the rest.
Tested on: MDA-MB-468 breast
Test: NCI-60 one-dose screen, 48 h (100 = growth as untreated, 0 = no growth, -100 = all killed)
Settings: 10 µM unless noted

Row | SMILES | growth
1 | O=C(Nc1ccccc1)c1cc(Cl)ccc1O | 47.6%
2 | COc1ccc(-c2nn(-c3cccc(NC(=O)c4ccc5c(c4)OCCO5)c3)cc2-c2ccncc2)cc1Cl | 26.2%
3 | O=C(Nc1cc(Br)ccn1)c1cc2cc(Nc3nc(-c4ccccc4)nc4ccccc34)ccc2oc1=O | 123%
4 | N#Cc1c(Nc2cccc(Cl)c2)sc(C(=O)c2cc3cc(Cl)ccc3o2)c1N | 100%
5 | C[n+]1c(/C=C/c2c[nH]c3ccccc23)ccc2ccccc21 | 23%
6 | NC(=O)SCC(=O)NNc1ccccc1 | 92.9%
7 | CCOC(=O)c1ccc2[nH]c(O)c(C(=Nc3ccc(N(C)C(=O)CN4CCN(C)CC4)cc3)c3ccccc3)c2c1 | -84.4% (active)
8 | O=C(Nc1ccncc1)C(=O)c1cn(S(=O)(=O)c2cccc(Cl)c2F)c2ccccc12 | 33%
9 | COc1cc(C(=O)NNC(=O)c2ccccc2O)cc(OC)c1OC | 103%
10 | CCN(CC)S(=O)(=O)c1ccc(OC)c(NC(=O)c2[nH]c(C)c3c2CCCCC3=O)c1 | 10.7%
11 | CN1CCN(Cc2ccc(NC(=O)c3cncc(C#Cc4c(N)ncc5ccc(F)cc45)c3)cc2C(F)(F)F)CC1 | 54.3%
12 | COc1ccc(-c2nn(-c3cccc(Cl)c3)cc2-c2cc(-c3ccccc3)[nH]c(=O)c2C#N)cc1 | 16.4%
13 | COc1ccc2c(c1)/C(=C\c1c[nH]c3ccc(OC)cc13)C(=O)N2 | -22.5% (active)
14 | O=C(Nc1cccc(Cl)c1)Nc1nc2ccc(-c3cccc4ccccc34)cc2s1 | 37.6%

From PubChem BioAssay (NCI)
